Measurements from PubChem BioAssay AID1220 (Sanford-Burnham Center for Chemical Genomics, 2008).
In all, about 190,000 compounds went through this assay and about 1,300 (0.68%) were called active. What follows is part of a selection rich in actives, with near analogues and random picks from the rest. Values without a mark were called inactive. Rule as the data show it: active = inhibition above about 50%; inactive = the rest.

Biological target: Mannose-6-phosphate isomerase (Homo sapiens) (UniProt P34949)
Sequence (P34949 whole entry, looked up): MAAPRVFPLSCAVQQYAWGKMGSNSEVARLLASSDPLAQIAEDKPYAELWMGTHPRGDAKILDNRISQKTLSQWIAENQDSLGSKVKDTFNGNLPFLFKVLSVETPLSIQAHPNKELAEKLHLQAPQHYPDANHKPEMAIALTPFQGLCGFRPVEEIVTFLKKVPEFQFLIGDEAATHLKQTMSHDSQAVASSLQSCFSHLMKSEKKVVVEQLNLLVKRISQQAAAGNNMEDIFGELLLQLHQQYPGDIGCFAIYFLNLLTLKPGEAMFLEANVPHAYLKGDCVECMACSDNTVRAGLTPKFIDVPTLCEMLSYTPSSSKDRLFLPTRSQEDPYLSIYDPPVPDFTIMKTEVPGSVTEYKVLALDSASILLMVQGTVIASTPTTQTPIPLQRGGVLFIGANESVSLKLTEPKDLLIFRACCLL
Assay: human PMI inhibitors, high substrate, primary screen, biochemical, fluorescence intensity, high mannose 6-phosphate (AID 1220)
Details: recombinant PMI enzyme, coupled fluorescence intensity; at 20 µM; hits give high values

Compound	inhibition
O=[N+]([O-])c1cc(C=Nc2ccc3ccccc3c2)ccc1Br	51.5% (active)
COc1ccc(NC(=O)CCC(=O)OCc2ccc(C(=O)Oc3ccc(Cl)cc3)cc2)cc1	-5.2%
COc1ccc(S(=O)(=O)Nc2cc3c4c(oc3c3ccccc23)CCCC4=O)cc1	14.6%
COc1cccc(C2CC(=O)N3CN(c4cccc(Cl)c4C)CSC3=C2C#N)c1OC (configuration not stated)	0.2%
CCC(/C=C1\Sc2ccc(OC)cc2N1CCO)=C\c1sc2ccc(OC)cc2[n+]1CCO	13%
COc1ccc(CNCC(O)(c2ccc(Cl)cc2)c2ccc(Cl)cc2)cc1OC	55.1% (active)
NC(=O)c1ccc(N2CCN(c3ccc(O)cc3)CC2)c([N+](=O)[O-])c1	55.2% (active)
N#Cc1cc(Oc2ccccc2)c(-n2nnc3ccccc32)cc1C#N	3.1%
Cc1cc(C)c(S(=O)(=O)Nc2ccc(O)c(Sc3ncn[nH]3)c2)c(C)c1	13.7%
Cc1ccc(N=Cc2cc3c(cc2O)OC(N)=C(C#N)C3c2ccccc2)cc1 (configuration not stated)	10.5%
Cc1ccc(N)c2c1OCCC2=O	57.7% (active)
CCN1C(=O)/C(=C/C=C2\C=CN(CC)c3ccccc32)SC1=S	64.1% (active)
COC(=O)c1ccccc1NC1OC(=O)c2ccccc21 (configuration not stated)	8.6%
COc1cc(NC(=S)Nc2cccc(C)n2)cc(OC)c1OC	-3.5%
CCOc1cc(NC(=O)c2cccs2)c(OCC)cc1NC(=O)CCC(=O)NCCN1CCOCC1	10.6%
O=c1c2ccccc2nc2ccc(N3CCOCC3)nn12	0.2%
CCOc1ccc(C(C)NC(=S)NC2CCCCC2)cc1OCC (configuration not stated)	6%
C/C(=N\N=C\c1ccc(N(C)C)cc1)c1cccc([N+](=O)[O-])c1	-128%
Cc1ccc(NC(N)=S)cc1	-4.6%
CN(/N=C/c1ccc([N+](=O)[O-])o1)c1ccccc1	-3.1%
CCOC(=O)c1cc2c(ccn2C)n1Cc1ccccc1Cl	50.5% (active)
CCOc1c(O)ccc(C2NC(=O)NC(C)=C2C(=O)OC)c1[N+](=O)[O-] (configuration not stated)	50.9% (active)
Cc1cccc(N2CCN(S(=O)(=O)c3cccc4nonc34)CC2C)c1 (configuration not stated)	26.5%
O=C(Nc1cccc(S(=O)(=O)Nc2ccccc2F)c1)c1ccc2ccccc2n1	44.1%
CCCC(=Nc1ccc(N)cc1)C1=C(O)C(C(=O)OC)C(C)(C)CC1=O (configuration not stated)	28.8%

Compound	inhibition
Cc1ccsc1/C=N/N=C1\C(=O)Nc2ccccc21	5.3%
CCOC(=O)c1nn(-c2ccc(C)c(C)c2)cc1O	12.2%
O=[N+]([O-])c1cc(-c2ncccn2)cs1	-6.6%
CCc1ccc(N=c2c([N+](=O)[O-])nn(-c3ccccc3)n2O)cc1	2.1%
O=C(NNC(=O)C1CC1c1ccccc1)c1ccccc1F (configuration not stated)	-2.1%
O=C1CN(CC(=O)Nc2cccc(Cl)c2Cl)c2ccccc2N1	-43.6%
O=C1/C(=C/c2ccco2)Cc2ccccc21	16%
Cc1cc2nc(-c3ccc(SCC(=O)Nc4nccs4)nc3)[nH]c2cc1C	-0.3%
C#Cc1ccc([C@@H]2C=C(C(=O)O)O[C@H](OCc3ccc(CO)cc3)C2)cc1	0.7%
Cc1ccc(C(=O)ONc2ccc(N=NC(=O)c3ccccc3O)cc2)cc1	-5.4%
Cc1nc(Nc2ccc(Cl)cc2)c2nnn(Cc3ccccc3)c2n1	3.1%
CC1CCCCC1N1CN=C(Nc2nc3ccccc3s2)NC1 (configuration not stated)	8.2%
CSCCC(NS(=O)(=O)/C=C/c1ccccc1)C(=O)O (configuration not stated)	-6.2%
CCc1ccc(S(=O)(=O)Nc2cc(SCC(=O)O)c(O)c3ccccc23)cc1	7.4%
COc1ccc(C(=O)c2ccc(OC)c3cccc(O)c23)cc1OC	14.7%
O=C(O)C1CCC(=O)N1Cc1ccc(F)cc1 (configuration not stated)	-3.6%
C/C(=C\C(=O)Nc1cc(C)on1)c1ccccc1	15.6%
Cc1ccccc1Cn1nnc(-c2ccc3c(c2)OCO3)n1	12.9%
CCC(NC(=O)CCc1ccccc1)c1ccccc1 (configuration not stated)	0.5%
CCCN1C(=O)C(Cc2nc3ccccc3c(=O)n2-c2ccccc2)c2ccccc21 (configuration not stated)	8.6%
COc1ccccc1CNC(=O)C1CCC(CNc2c(N3CCOCC3)c(=O)c2=O)CC1 (configuration not stated)	16.7%
O=C(O)C1CCCN1c1ncccc1[N+](=O)[O-] (configuration not stated)	50.8% (active)
CC(NC(=O)c1cc(-c2ccc(Br)cc2)on1)c1ccccc1 (configuration not stated)	-3.3%
Nc1cc(Cl)ccc1N1CCCC1	36.3%
c1ccc(-n2cnc3ccccc32)cc1	-1.2%

Compound	inhibition
CC(C)C(=O)NC(c1ccc([N+](=O)[O-])cc1)c1c(O)ccc2ccccc12 (configuration not stated)	59.5% (active)
Cc1nn(-c2ccccc2)c(C)c1/C=C/C(=O)OCC(=O)NC1CCS(=O)(=O)C1 (configuration not stated)	-6.3%
CCc1ccccc1N1CSC2=C(C#N)C(c3cc(OC)c(OC)cc3OC)CC(=O)N2C1 (configuration not stated)	9%
CN1CCN(/C=C2\SC(=S)NC2=O)CC1	-4.7%
O=C(CSc1nnc(COc2ccccc2)n1Cc1ccco1)NCc1ccco1	2.2%
CCC(=O)Nc1cc2[nH]c(=O)cc(C)c2cc1C	54.6% (active)
Cc1cccc(-c2nnc(SCC#N)n2Cc2ccccc2)c1	-0.8%
CCSC1=C(C#N)C(c2ccc3c(c2)OCO3)C2=C(CCCC2=O)N1 (configuration not stated)	7.2%
COCCCNC(=O)Cn1cnc2sc(C)c(S(=O)(=O)N3CCN(c4ncccn4)CC3)c2c1=O	9.4%
O=C1CCCC(O)=C1C1C2=C(CCCC2=O)Oc2ccccc21 (configuration not stated)	6.5%
CCOc1cc(NC(=O)C2CCCO2)c(OCC)cc1NC(C)=O (configuration not stated)	6.8%
CS(=O)(=O)N1CCN(c2ccccc2NC(=O)CSc2nnc(-c3ccco3)o2)CC1	0.5%
CCOC(=O)c1c(-c2ccccc2)csc1NC(=S)N(CC)CC	14.7%
Cc1cccc(N2CCN(C(=S)Nc3ccc4nc(N5CCN(C)CC5)cc(C)c4c3)CC2)c1C	16.2%
O=C(Nc1ccc2oc(-c3ccc(F)cc3)nc2c1)c1ccccc1F	1%
CCOc1ccc2[nH]c(=S)[nH]c2c1	20.7%
O=C(NCC1CCCCC1)C1CCCN(C(=O)NC2CCCCC2)C1 (configuration not stated)	-1.6%
COc1cc(C2CC(=O)NC3=C2C(=O)CC(C)(C)C3)cc(OC)c1O (configuration not stated)	54.4% (active)
CCOC(=O)c1c(C)[nH]c(C)c1C(=O)COC(=O)c1ccc(S(=O)(=O)N(CC)CC)cc1	4.4%
CCN1CCc2c(C#N)c(N3CCCCC3)nc(NCc3ccccc3)c2C1	32.5%
COc1ccc(C(=O)CCNc2ccc(C)c(Cl)c2)cc1	0.5%
O=c1cc(Nc2ccc3c(c2)OCCO3)[nH]c(=O)n1-c1ccc(Cl)cc1	8%
CC(=O)Nc1cccc(NC(=O)CSc2ccc3nnc(CCNC(=O)c4ccccc4)n3n2)c1	10.1%
CCCOc1ccc(C(=O)c2nc3c(n2O)CCCC3)cc1	-4.1%
Cc1cccc(C)c1OCC(=O)N/N=C/c1cc2c(cc1[N+](=O)[O-])OCO2	-72.5%

Compound	inhibition
CCOc1cccc(N(C(=O)C2COc3ccccc3O2)C(C(=O)NC2CCCCC2)c2ccc(O)cc2)c1 (configuration not stated)	-4.1%
Cc1ccc(NC(=S)N(Cc2ccco2)C2CCN(C(C)C)CC2)cc1	-8.2%
Cc1ncoc1C(=O)Nc1ccccc1-c1ccccc1	-4.1%
C=CCn1c(COc2ccccc2F)nnc1SCC(=O)NC(=O)NCc1ccco1	-4%
COc1cc(/C=C(\C#N)c2nc3ccc(C)cc3[nH]2)cc([N+](=O)[O-])c1O	64.5% (active)
O=C(c1ccccc1[N+](=O)[O-])N1CCCN(C(=O)c2ccccc2[N+](=O)[O-])CC1	-6.8%
CC(CCc1ccccc1)NC(=O)CN1CCN(c2ccccc2)CC1 (configuration not stated)	8.2%
N#CC(C#N)=C1C=C2C=C(N3CCOCC3)CCC2CC1 (configuration not stated)	55.3% (active)
COc1cc(-c2cc(N)n(S(=O)(=O)c3ccccc3)n2)cc(OC)c1OC	-2.1%
Oc1cccc2cc3cccc(O)c3c(O)c12	-119%
CCCCn1c(NS(=O)(=O)c2ccccc2)c(S(=O)(=O)c2ccc(C)cc2)c2nc3ccccc3nc21	57.6% (active)
O=C(O)CCCN1C(=O)/C(=C\c2ccco2)SC1=S	60.3% (active)
Cc1ccc(/C=C/C2=NN(C)C(=O)CC2)cc1	-3.3%
O=C(N/N=C/c1cc2c3c(c1O)CCCN3CCC2)c1ccccc1O	50.2% (active)
O=C(/C=C/c1ccc(Br)o1)NCCCN1CCOCC1	-2.7%
CC(Oc1ccccc1F)C(=O)NNC(=O)c1cc2ccccc2o1 (configuration not stated)	2.5%
COc1ccccc1CNC(=O)c1c(N)n(CCCN2CCOCC2)c2nc3ccccc3nc12	52.5% (active)
COc1ccc(OC)c(-n2c(=S)[nH]c3c(sc(=S)n3-c3ccccc3)c2=O)c1	9.2%
N#Cc1c(NC(=O)c2ccccc2Cl)n(Cc2ccccc2)c2nc3ccccc3nc12	32.7%
CC(C)(C)c1cc(N)n(-c2ccc(C(=O)O)cc2)n1	52.8% (active)
O=C(COC(=O)COc1cccc(Br)c1)Nc1c(Cl)cccc1Cl	4.6%
CNC(=O)/C(C#N)=C/c1ccc(-c2ccc(OC)cc2[N+](=O)[O-])o1	29.2%
